This is a sample that favours compounds with a hit; in the whole collection about 2% have one here.
MsrA act = bovine methionine sulfoxide reductase A activation; purified bovine MsrA, absorbance read-out; activation, % at 10.6 µM; actives 0.3% (n = 360,000); in the data active = activation above about 7.5%
SUMO Mot1 rescue = inhibitors of SUMOylation pathway: yeast Mot1-301 growth rescue | actives 1% (n = 320,000) | AID 2716 | growth rescue, % at 18.8 µM | S. cerevisiae Mot1-301 growth rescue, ATP luminescence, 38.5C; percent above DMSO median, 100 means doubled;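 active = every valid replicate shows activation above 250% relative to neutral control wells; inactive = the rest, any valid replicate at or below 250%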
PKA-R1A activ = PKA-R1A complex activation; P00514+P68181; PKA-R1A dissociation, Cy5-IP20 fluorescence polarization; scaled: DMSO 0%, 113 µM cGMP 100%; actives 0.083% (n = 340,000); activation, % at 11.4 µM;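 active = percent activation above the mean of all tested compounds plus 3 SD, cut at about 19% in these data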;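 note: higher means more PKAc released from R1A so a rise in polarization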
PKA-R2B activ = activates the human PKA-R2B holoenzyme complex; PKA-R2B holoenzyme dissociation, Cy5-IP20 fluorescence polarization; R2B truncated from residue 108, S112A mutant; 0% DMSO only, 100% 113 µM cGMP; activation, % at 11.4 µM; actives 0.079% (n = 340,000);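 active = activation above a cutoff set at the mean over all compounds plus 3 SD, cut at about 18% in these data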;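 note: higher means more holoenzyme dissociation and a rise in polarization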
Target sequence (P31323 whole entry, looked up, other chains not shown, the tested form may be a part): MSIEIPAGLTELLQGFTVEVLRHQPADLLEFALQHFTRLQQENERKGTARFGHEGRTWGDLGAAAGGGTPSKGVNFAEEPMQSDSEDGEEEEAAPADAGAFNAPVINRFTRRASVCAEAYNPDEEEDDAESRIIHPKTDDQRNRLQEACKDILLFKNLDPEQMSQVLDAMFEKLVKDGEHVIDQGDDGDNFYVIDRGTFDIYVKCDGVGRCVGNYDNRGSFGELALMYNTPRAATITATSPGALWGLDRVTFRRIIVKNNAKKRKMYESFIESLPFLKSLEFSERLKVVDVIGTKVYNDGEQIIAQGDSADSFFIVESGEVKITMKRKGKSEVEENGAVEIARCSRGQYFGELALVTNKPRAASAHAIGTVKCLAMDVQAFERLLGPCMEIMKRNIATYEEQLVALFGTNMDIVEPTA
MsrA inh = bovine MsrA inhibition | AID 651718 | actives 0.75% (n = 360,000) | inhibition, % at 15.5 µM | purified bovine MsrA, absorbance read-out; in the data active = inhibition above about 4.5%
Yeast Mot1 SUMO = inhibits SUMO pathway, affecting Mot1-301 yeast growth | S. cerevisiae Mot1-301 galactose growth, ATP luminescence, 24 h; -100 = growth of slx-deleted rescue strain | growth activity, percent, % at 42 µM | 2,300 tested, under 10 active | shares compounds with SUMO Mot1 rescue | AID 493004;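 active = Signal drops as the depositor expects, and the fitted half-maximal dose is no more than ten times the top valid tested dose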;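 note: more negative values mean stronger growth rescue toward the control strain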
A number is an active result.

`COc1ccc(CN2C[C@@]3(O)CC[C@@H](O)[C@@H](OC)[C@@H]3[C@@](C)(O)[C@@H]2CC=C(C)C)cc1` gave MsrA inh inactive.
`COc1ccc(C2NC(=O)c3ccccc3O2)cc1` (stereo unspecified) gave MsrA act inactive, SUMO Mot1 rescue 529, PKA-R1A activ inactive, PKA-R2B activ inactive, MsrA inh inactive and Yeast Mot1 SUMO inactive.
For CC1CCC(C(C)C)C(NC(=O)c2ccncc2)C1 (stereo unspecified) the results were MsrA act inactive.
Screening COC(=O)C1=C(C)N(Cc2ccc(C(F)(F)F)cc2)C(=NCc2ccc(OC)cc2)NC1c1ccccc1C(F)(F)F (stereo unspecified) returned MsrA inh inactive.
For CCc1cccc(-n2c(C)cc(O)cc2=O)c1 the results were MsrA inh inactive.
Screening CCN1C(=S)N[C@@H](CCc2ccccc2)C(C(=O)OC)=C1C returned MsrA act inactive, SUMO Mot1 rescue active, PKA-R1A activ inactive, PKA-R2B activ inactive, MsrA inh inactive and Yeast Mot1 SUMO inactive.
`On1c(-c2ccccc2Cl)nc2ncccc21` gave MsrA act inactive, SUMO Mot1 rescue 498.0, PKA-R1A activ inactive, PKA-R2B activ inactive, MsrA inh inactive and Yeast Mot1 SUMO inactive.
`O=[N+]([O-])c1ccc(NC2CCCC2)cc1` gave MsrA act inactive, SUMO Mot1 rescue inactive, PKA-R1A activ inactive, PKA-R2B activ inactive and MsrA inh inactive.
Screening CC(C)(C)n1nnnc1C(c1ccc(Cl)cc1)N(Cc1cccnc1)Cc1ccco1 (stereo unspecified) returned MsrA act inactive, SUMO Mot1 rescue 436.7, PKA-R1A activ inactive, PKA-R2B activ inactive, MsrA inh inactive and Yeast Mot1 SUMO inactive.
For CC1=C/C(=N\OS(=O)(=O)c2ccccc2)C(C(C)C)=CC1=O the results were MsrA act inactive, SUMO Mot1 rescue 413.2, PKA-R1A activ inactive, PKA-R2B activ inactive and Yeast Mot1 SUMO inactive.
CCCCCCCCN1C(=O)[C@@H](CC(=O)N2CCOCC2)C[C@@]2(C(=O)OC)C1=C[C@H](C1CCCC1)O[C@@H]2C was read as MsrA inh inactive.
For Cc1ccc(C(=O)NNc2ncnc3c2cnn3C)cc1 the results were MsrA act inactive, SUMO Mot1 rescue active, PKA-R1A activ inactive, PKA-R2B activ inactive, MsrA inh inactive and Yeast Mot1 SUMO inactive.
`O=C(CC1S/C(=N/N=C/c2cccs2)NC1=O)Nc1ccc(Cl)cc1` (stereo unspecified) gave MsrA act inactive, SUMO Mot1 rescue inactive, PKA-R1A activ inactive, PKA-R2B activ inactive and MsrA inh inactive.
For CCOC(=O)[C@]12CCCC=C1N(Cc1ccc(Cl)cc1Cl)C(=O)[C@H](CC(=O)NCCC(C)C)C2 the results were MsrA act inactive and MsrA inh inactive.
COc1ccc(C2CC(=O)C(c3ccc(C(N)=O)cc3)=CN2Cc2ccccc2)cc1 (stereo unspecified) was read as MsrA inh inactive.
`COCCNCc1ccccc1` gave MsrA act inactive, SUMO Mot1 rescue 646.6, PKA-R1A activ inactive, PKA-R2B activ inactive, MsrA inh inactive and Yeast Mot1 SUMO inactive.
For O=C1NC(=Nc2ccccc2)c2ccc([N+](=O)[O-])cc21 the results were MsrA act inactive, SUMO Mot1 rescue inactive, PKA-R1A activ inactive, PKA-R2B activ inactive and MsrA inh inactive.
CC(C)OC(=O)N(C)C[C@H]1OCc2cn(nn2)CCCC(=O)N([C@@H](C)CO)C[C@@H]1C was read as MsrA inh inactive.
Screening Cc1cc(C)c(NC(=O)Cn2c([N+](=O)[O-])cnc2C)c(C)c1 returned MsrA act inactive, SUMO Mot1 rescue active, PKA-R1A activ inactive, PKA-R2B activ inactive, MsrA inh inactive and Yeast Mot1 SUMO inactive.
`CC(C)(C)NC(=O)C(c1cccs1)N(Cc1cccs1)C(=O)c1ccc(CN2CCOCC2)o1` (stereo unspecified) gave MsrA act inactive, SUMO Mot1 rescue active, MsrA inh inactive and Yeast Mot1 SUMO inactive.
For Cn1c(=O)c2c(nc(N/N=C/c3ccc(OC(=O)c4ccco4)cc3)n2Cc2ccccc2Cl)n(C)c1=O the results were MsrA act inactive, SUMO Mot1 rescue active, PKA-R1A activ inactive, PKA-R2B activ inactive and Yeast Mot1 SUMO inactive.
Screening CC(C)(C)NC(=O)CCN(/N=C/c1ccccc1)C1=NS(=O)(=O)c2ccccc21 returned MsrA act inactive, SUMO Mot1 rescue inactive, PKA-R1A activ inactive, PKA-R2B activ inactive and MsrA inh inactive.
`CCOC(=O)C1=C(C(=O)OCC)C2N(Cc3ccc(C(F)(F)F)cc3)c3ccccc3[C@@]23C[C@@H](C(=O)OC)N(S(=O)(=O)c2ccccc2C)C3=N1` (stereo partly specified) gave MsrA inh inactive.
CSc1nncc(/C(C)=N\Nc2cccc(C)c2)n1 was read as MsrA act inactive, SUMO Mot1 rescue 365.8, PKA-R1A activ inactive, PKA-R2B activ inactive, MsrA inh inactive and Yeast Mot1 SUMO inactive.
`CC1(C)Cc2c(sc3ncnc(N)c23)CO1` gave MsrA act inactive, SUMO Mot1 rescue inactive, PKA-R1A activ inactive, PKA-R2B activ inactive and MsrA inh inactive.
`O=C(Nc1ccn(CCCN2CCC(N3CCOCC3)CC2)c(=O)n1)OCc1ccccc1` gave MsrA act inactive, PKA-R1A activ inactive, PKA-R2B activ inactive and MsrA inh inactive.
COc1cc(CC(=O)Nc2sc3c(c2C(N)=O)CCCC3)cc(OC)c1OC was read as MsrA act inactive, SUMO Mot1 rescue inactive, PKA-R1A activ inactive, PKA-R2B activ inactive and MsrA inh inactive.
Screening COc1cc2c(cc1OC)C(c1ccc([N+](=O)[O-])cc1)NCC2 (stereo unspecified) returned MsrA act inactive, SUMO Mot1 rescue inactive, PKA-R1A activ inactive, PKA-R2B activ inactive and MsrA inh inactive.
Screening Nc1nc(SCc2nc3scc(-c4cccs4)c3c(=O)[nH]2)n[nH]1 returned MsrA act inactive, SUMO Mot1 rescue active, PKA-R1A activ inactive, PKA-R2B activ inactive, MsrA inh inactive and Yeast Mot1 SUMO inactive.
For COC(=O)[C@]12C[C@H](CC(=O)NCCCCc3ccccc3)C(=O)N(Cc3ccccc3)C1=C[C@H](C(C)(C)C)O[C@@H]2C the results were MsrA inh inactive.
Cc1sc(NC(=O)c2ccco2)c(C(c2ccc(F)cc2)N2CCN(C)CC2)c1C (stereo unspecified) was read as MsrA act inactive, SUMO Mot1 rescue 405.4, PKA-R1A activ inactive, PKA-R2B activ inactive and Yeast Mot1 SUMO inactive.
For C=CS(=O)(=O)N(C(=C)C(=O)OC)S(C)(=O)=O the results were MsrA inh inactive.
For C=CCn1c(=N)c(C(=O)NCCCOC)cc2c(=O)n3cc(C)ccc3nc21 the results were MsrA act inactive, SUMO Mot1 rescue inactive, PKA-R1A activ inactive, PKA-R2B activ inactive and MsrA inh inactive.
